The record followed here is PubChem BioAssay AID720526 (National Center for Advancing Translational Sciences (NCATS), 2013).

SMILES strings stand for the structures. Results filed as inconclusive are left out. A call without a number means that no potency is given here. The source made the active and inactive calls. Calls come from the whole dose curve; as a rule, active = well fitted activation curve with a large enough effect; inconclusive = small, poorly fitted or top-dose-only effect; inactive = no such curve, though single readings can be large or run the other way.
Potency is the fitted concentration of half-maximal effect.

The test is described as follows: qHTS Assay for NPC1 Promoter Activators: Hit Validation Using Renila Luciferase Read-Out for NPC1. As to conditions: Huh7 NPC1 promoter-luciferase reporter, luminescence, 24 h; series mostly up to 76.9 µM. Put shortly: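 Luciferase reporter read-out: promoter activation measured by luminescence after 10 min with detection reagent at room temperature. Cells were Huh7 with a stable NPC promoter-luciferase construct, treated 24 h at 37 deg C.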
Take `COC(=O)c1ccc(NC(=O)c2ccc3nc(C)sc3c2)cc1`: the Potency result is “inactive”.

With `Cc1cccc(NC(=O)CSc2nc3ccccc3o2)c1`, the Potency result was “inactive”.

Consider `NCCOc1ccccc1-c1ccccc1`, for which the Potency result was “inactive”.

Take `COCc1cc(C)nc(N/N=C/c2ccc(-c3ccc(Cl)cc3[N+](=O)[O-])o2)c1C#N`: the Potency entry was “inactive”.

As for `Cc1ccc(C2C3=C(CC(C)(C)CC3=O)N(CCN3CCOCC3)C3=C2C(=O)CC(C)(C)C3)cc1`, the Potency is 16.4 µM (active).

As to `COc1ccc(-n2cc(-c3ccc(Cl)cc3)[nH]c2=S)cc1`, the Potency entry is “inactive”.

Take `CC(=O)Nc1ccc(NC(=O)COc2ncnc3ccccc23)cc1`: the Potency entry was “inactive”.

For the compound `Nc1ccc(C(=O)Nc2ccccc2N)cc1`, the Potency was 16.4 µM (active).

On to `CC1CC(C)CN(CC(=O)N2CCOCC2)C1` (stereo not drawn), for which the Potency entry is “inactive”.

`Cc1ccc(NC(=O)c2c(O)c3ccccc3n(C)c2=O)nc1`: the Potency result was “inactive”.

Turning to `CCCN(CCC)CCCNC(=O)c1cc2cc3ccc(Cl)cc3nc2o1`, the Potency entry was “inactive”.

Take `O=C(CSc1nnc(-c2csc3c2CCCC3)o1)Nc1ccccc1`: the Potency entry was “inactive”.

In the case of `CC1CN(C(=O)c2ccncc2)CC(C)O1` (stereo not drawn), the Potency result was “inactive”.

For `CCOc1cc(C2C(C#N)=C(N)Oc3n[nH]c(C)c32)ccc1OCCN1CCOCC1` (stereo not drawn), the Potency result was “inactive”.

Turning to `COc1ccc(NC(=O)CSc2ccc([N+](=O)[O-])cc2)cc1S(=O)(=O)N1CCOCC1`, the Potency entry was “inactive”.

As to `COCCNC(=O)CN1C(=O)NC(c2ccccc2)(c2ccccc2)C1=O`, the Potency entry is “inactive”.

In the case of `COc1ccc(OC)c(S(=O)(=O)N2CCN3CCCC3C2)c1` (stereo not drawn), the Potency is 32.8 µM (active).

In the case of `O=C(/C=C/c1ccco1)NCC1OCCc2ccccc21` (stereo not drawn), the Potency result was “inactive”.

`COc1ccc(C(=O)OCC(=O)N2CCCC2=O)c(OC)c1`: the Potency entry is “inactive”.

On to `CC(C)(C)C(=O)N/C(N)=N/c1nc2ccccc2o1`, for which the Potency result is “inactive”.

Take `CCCCc1cc(=O)oc2cc(OCC(=O)N3CCOCC3)ccc12`: the Potency result was “inactive”.

Take `Fc1ccc(-c2nc3nc4ccccc4nc3n2Cc2ccco2)cc1`: the Potency result is “inactive”.

On to `O=C(CSc1nnc(-c2ccc([N+](=O)[O-])cc2)o1)Nc1ccccn1`, for which the Potency result was “inactive”.

For the compound `COc1ccc(-c2cc(C(=O)Nc3ccccc3F)on2)cc1`, the Potency result is “inactive”.

On to `O=C(CSc1nnc(-c2ccccc2)o1)Nc1ccccc1F`, for which the Potency entry was “inactive”.

As for `O=C(NC1CCCC1)C(c1ccc(F)cc1)N(C(=O)c1csnn1)c1ccccc1` (stereo not drawn), the Potency entry was “inactive”.

For the compound `Cc1ccc(S(=O)(=O)N2CCN(c3cnn(C)c(=O)c3Cl)CC2)cc1`, the Potency result was “inactive”.

Turning to `COc1ccccc1C(=O)Nc1nnc(SCC(=O)NC2CCCC2)s1`, the Potency result was “inactive”.

As for `CCOC(=O)c1ccc(-c2nnc(-c3ccc(Cl)cc3Cl)o2)cc1`, the Potency result was “inactive”.

Turning to `CC(=O)c1c(C)[nH]c(C(=O)Nc2cccc(S(=O)(=O)N(C)C)c2)c1C`, the Potency is 23.2 µM (active).

In the case of `O=C(Nc1nc2ccc(F)cc2s1)c1ccc(N2CCCC2=O)cc1`, the Potency result was “inactive”.

In the case of `CCN(Cc1nc2cc(Cl)ccc2c(=O)[nH]1)C(=O)C1CC(=O)N(c2cccc3ccccc23)C1` (stereo not drawn), the Potency result is “inactive”.

Turning to `O=C(c1cc2cc([N+](=O)[O-])ccc2oc1=O)n1cccn1`, the Potency entry is “inactive”.

Turning to `CCC(=O)NC(=S)Nc1ccc(N2CCOCC2)cc1`, the Potency result is “inactive”.

In the case of `NNC(=O)c1cccc(S(=O)(=O)Nc2cc(Cl)ccc2Cl)c1`, the Potency entry was “inactive”.

For `COc1ccc([N+](=O)[O-])cc1COc1ccc2c(-c3ccccc3)cc(=O)oc2c1`, the Potency was 1.46 µM (active).

`COC(=O)c1cn(NC(=O)C2CCCCC2)c(=O)c2ccccc12`: the Potency result was “inactive”.

Regarding `CN(C)C(CNC(=O)CNC(=O)c1ccc2ccccc2c1)c1ccccc1` (stereo not drawn), the Potency result is “inactive”.
